Screening results deposited in PubChem BioAssay by National Center for Advancing Translational Sciences (NCATS).
TCR act – activators of T cell receptors; 330,000 tested, under 10 active; primary human leukocytes, anti-CD3, IL-2 HTRF, 48 h; Potency, µM (series often up to 9.22 µM), hits mostly activators
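Primary human leukocytes incubated 48 hr with anti-CD3 beads plus compound, without co-stimulation. Secreted IL-2 measured by HTRF (europium cryptate/d2 anti-IL-2 pair, 320 nm excitation, 665 nm emission).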
PINK1 expr mod – PINK1 expression modulation; AID 624263; PINK1 immunofluorescence, high-content cytometry, 24 h; Potency, µM (highest dose often 76.6 µM), actives largely listed as activators; 410,000 compounds, 0.2% hits; active = well fitted activation curve with a large enough effect; inconclusive = small, poorly fitted or top-dose-only effect; cell line not stated here; also: nearly all actives have a fitted effect of over 65% in size
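Decision-based qHTS: stable cells, 24 h exposure to five compound concentrations, CCCP as control. Fixed cells stained for PINK1 plus nuclear, mitochondrial and cell markers, cytometer read.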
pAkt inh – inhibitors of Akt phosphorylation; Neuro2A IGF-stimulated pAkt S473 HTRF, 20 min; stronger effect = lower value; activity change, % for hits at 50 µM; 360,000 compounds, 0.32% hits; AID 651550; in the data active = activity change below about -80%; inconclusive = mostly about -51% to -80%
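Single-point screen (50 µM final compound) in Neuro2A cells stimulated 20 min with 6 nM IGF at 37 deg C. After lysis, Ser473-phosphorylated Akt read by HTRF (ex 330 nm, em 615/665 nm) as the 665/615 ratio.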
BRCA1 expr act – activators of BRCA1 expression; 380,000 compounds, 1.1% hits; MCF7-BRCA1-FFLuc reporter, luminescence, 48 h; response scale: scaled: vehicle 0%, 10 µM genistein 100%; Potency, µM (titrated, usually from 46.1 µM), usual class: activators; AID 624202; also: nearly all actives have a fitted effect of over 80% in size
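Compounds are tested at multiple concentrations on MCF7 BRCA1-luciferase reporter cells seeded at 2000 per well; after 48 h, a single luminescence end-point is taken and curves fitted to the normalized data.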
Large screens that a line does not name were inactive. Shown are actives, neighbours in structure and some others; about 1.5% of the full set was active somewhere. Unless noted, calls follow the shape of the dose curve; as a rule, active = well fitted curve in the direction sought with a large enough effect; inconclusive = small, poorly fitted or top-dose-only effect, or another doubt; inactive = no such curve, though single readings can be large; an effect the other way counts as inactive or inconclusive.

O=C(/C=C/c1c(Cl)cccc1Cl)N1CCOCC1	none (no result: TCR act)
CCOC(=O)Cc1c(C)nc2cc(-c3ccc(Cl)cc3)[nH]n2c1=O	none
COCCN1C(=O)/C(=C/c2ccc(N3CCCC3)cc2C)SC1=S	PINK1 expr mod 22µM
O=C(Nc1ccc(Cl)cc1)OCc1ccccn1	BRCA1 expr act 3.55µM
O=[N+]([O-])c1cccc(/C=C/c2ccncc2)c1	none
Cc1ccc(-c2nc(-c3cccnc3)no2)c(C)c1	BRCA1 expr act 6.3µM
Cc1c(C(=O)NCCCN2CCCC2=O)cnn1-c1ncc2c(n1)-c1ccccc1CC2	none (no result: TCR act, pAkt inh, BRCA1 expr act)
CCNC(=O)c1c(NC(=O)c2nc(SCC)ncc2Cl)sc2c1CCCC2	none (no result: TCR act, pAkt inh)
COc1ccc(NC(=S)Nc2ncccc2C)cc1OC	BRCA1 expr act 7.9µM
COc1cccc(CN2C(=O)NC(C)(C3CCN(Cc4cc(Cl)ccc4O)CC3)C2=O)c1OC (centres undefined)	none (no result: TCR act, pAkt inh, BRCA1 expr act)
Cc1ccc2c(c1)c(N=Nc1cccc(C(=O)O)c1)c(O)n2C	none
CC[N+](C)(C)c1ccc(/C=C/c2ccc3ccccc3n2)cc1	PINK1 expr mod 5µM (no result: TCR act, pAkt inh)
CC1CN(CC(=O)NCC2(N3CCOCC3)CCCC2)Cc2cc(Cl)ccc2O1 (centres undefined)	none (no result: TCR act, pAkt inh, BRCA1 expr act)
CCCc1cc2c(=O)c(-c3ccccn3)coc2cc1OC	BRCA1 expr act 5.6µM
O=C(Nc1cccc(Cl)c1)OCc1cncs1	none
CCOc1ccc(-c2cn(-c3ccc(OC)cc3)c(SC)n2)cc1	BRCA1 expr act 11.2µM
Cc1c(NC(=O)c2ccc(C(C)(C)C)cc2)cccc1[N+](=O)[O-]	BRCA1 expr act 7.9µM
CCCCCCCC[n+]1cccc2c3ccccc3ccc21	PINK1 expr mod 25µM
CC1CCCCN1C(=O)COC(=O)c1n[nH]c2ccccc12 (centres undefined)	BRCA1 expr act 10µM (no result: pAkt inh)
CCCn1cnc2c(SCc3ccccc3F)nc(N)nc21	BRCA1 expr act 10µM
NC1=NC(=O)/C(=C/c2ccc(-c3ccc(S(N)(=O)=O)cc3)o2)S1	PINK1 expr mod 31.6µM
COCCc1nc2ccc(C(=O)N3CCCCC3COC)cc2o1 (centres undefined)	none
Cc1nc(Nc2ccccc2C(F)(F)F)sc1C(=O)N(C)C	BRCA1 expr act 10µM
N#C/C(=C(/O)COC(=O)CSc1ccc(Cl)cc1)c1nc2ccccc2[nH]1	none
C/C(NC(=O)c1ccccc1F)=C1\C(=O)C[C@@H]2[C@H]1C2(C)C	BRCA1 expr act 11µM
Cc1nonc1NC(=O)CSc1nc2cc(Cl)ccc2c2c1CCCC2	PINK1 expr mod inconclusive, pAkt inh -94%
Cc1cc2c(c(-c3cnccn3)c1)OC(CNC(=O)c1ccccc1C(F)(F)F)C2 (centres undefined)	none (no result: TCR act, pAkt inh, BRCA1 expr act)
COc1cc(O)oc1C=Nc1ccc(Cl)cc1	pAkt inh -119.2%
Cc1ccc(SCn2nnc3ccccc3c2=O)c(C)c1	BRCA1 expr act 13µM
CNc1nn(-c2cccc(Cl)c2)nc1N	BRCA1 expr act 10µM
CCN(CC)CCNC(=O)c1cnn(-c2nccc(-c3cc4ccccc4o3)n2)c1C	none (no result: TCR act, pAkt inh, BRCA1 expr act)
CC(=O)c1sc(NC(=O)c2ccccc2F)nc1-c1ccccc1	BRCA1 expr act 2µM
CC#CCCCC(=O)Nc1ccccc1C(=O)O	BRCA1 expr act 11.2µM
CC(O)(c1cccc(F)c1)c1nc(-c2cccc(C(=O)O)c2)cs1 (centres undefined)	none (no result: TCR act)
Cc1ccc(C2=NN(S(C)(=O)=O)C(c3ccc4c(c3)OCO4)C2)cc1 (centres undefined)	BRCA1 expr act inconclusive
c1ccc(CSc2ccc(-c3cccs3)nn2)nc1	BRCA1 expr act 7.94µM
COc1ccc(F)c(CN2CCC3(CCC(CNC(=O)c4cc(C)nn4C)O3)CC2)c1 (centres undefined)	none (no result: TCR act, pAkt inh, BRCA1 expr act)
O=C(O)CCCC(=O)Nc1nc(-c2ccccc2)cs1	none
COc1ccc(/C=C/c2cnccn2)cc1OC	none (no result: TCR act, pAkt inh)
O=c1[nH]c(SCc2ccc(Cl)cc2)nc2ccsc12	BRCA1 expr act 4.5µM
C=C(C)C1Cc2cc3ccc(=O)oc3cc2O1 (centres undefined)	BRCA1 expr act 10µM
CSc1nnc(NC(=O)c2ccc3c(c2)OCO3)s1	none
CCCCOc1ccc(C(=O)N2CCCCCC2)cc1	none
COc1ccccc1NC(=O)CSc1nnc(Cc2cccn2C)n1CCc1ccccc1	pAkt inh -83%
O=c1n(Cc2ccccc2)nc2n1-c1ccccc1SC2	none
COc1cccc(-n2c(SC)nnc2C2CCN(Cc3nc4ccccc4s3)CC2)c1	none (no result: TCR act, pAkt inh, BRCA1 expr act)
N/C(=N/OC(=O)c1cccc([N+](=O)[O-])c1)c1cccc([N+](=O)[O-])c1	BRCA1 expr act 7.1µM (no result: TCR act)
C1=C(c2ccccc2)CCN(c2ncnc3nc[nH]c23)C1	none
CCCCc1c(O)nc(SCC(=O)N2CCOCC2)n(-c2ccccc2C)c1=O	pAkt inh -113%
N#CC1(c2ccccc2)CCC(=O)N1c1ccccc1 (centres undefined)	none
CC(C)(C)c1ccc(Oc2nc3ccccn3c(=O)c2/C=C(\C#N)c2nc3ccccc3[nH]2)cc1	PINK1 expr mod 28µM (no result: TCR act, pAkt inh, BRCA1 expr act)
FC(F)(F)c1cc(-c2ccccc2)nc(N2CCCCCC2)n1	none
CCOC(=O)/C(C#N)=N/Nc1ccc(S(=O)(=O)N2CCc3ccccc32)cc1	PINK1 expr mod 16µM
Cc1cccc(NCc2ccc(O)c3ncccc23)c1C	PINK1 expr mod 16µM
CCSc1nnc(NC(=O)c2ccc3nc[nH]c3c2)s1	BRCA1 expr act 3.2µM
CCn1ncc(C(=O)Nc2ccc(S(=O)(=O)N3CCCC3)cc2)c1C	pAkt inh -123.5%
CCCCn1nc(NC(=O)CCC)c2cc3cc(OC)ccc3nc21	PINK1 expr mod inconclusive, BRCA1 expr act 12.6µM
CC1CCCCC12NC(=O)N(CC(=O)Nc1sc3c(c1C(N)=O)CCC3)C2=O (centres undefined)	pAkt inh -120%
Fc1ccc(-c2nnc(-c3ccc(Cl)cc3)o2)cc1	BRCA1 expr act 2µM (no result: pAkt inh)
Cc1cccc(Cc2nnc(CCC(=O)N(C)CCc3ccccc3)o2)c1	BRCA1 expr act 3.5µM
CCOC(=O)NC(=O)/C(C#N)=C\Nc1ccc(Cl)cc1Cl	BRCA1 expr act 13µM
COc1ccc(CCNC(=O)CSc2ncc3c(n2)-c2cc(Cl)ccc2N(Cc2ccccc2)S3(=O)=O)cc1OC	none (no result: TCR act, pAkt inh)
Cc1csc(C(C)N(C)C(=O)c2cc(NC(=O)C3CCC3)c3c(c2)nc(-c2ccncc2)n3C)n1 (centres undefined)	none (no result: TCR act, pAkt inh, BRCA1 expr act)
Cn1c(=O)c(-c2cccc(Cl)c2)nc2cncnc21	none (no result: TCR act, pAkt inh, BRCA1 expr act)
O=C(CSc1nnc(-c2ccccc2F)o1)N1CCCC1	BRCA1 expr act inconclusive
O=C1COc2ccc(-c3cc(-c4ccc(Cl)cc4)c4c(n3)-c3ccccc3OC4)cc2N1	none (no result: TCR act, pAkt inh)
Cc1ccccc1-c1cnc(C(O)c2ccccc2)[nH]1 (centres undefined)	BRCA1 expr act 4.5µM (no result: TCR act)
